In PubChem BioAssay (NCI) one finds growth data, which are given here for 25 compounds.

Holding throughout (assay): NCI-60 one-dose screen, 48 h (100 = growth as untreated, 0 = no growth, -100 = all killed)
Common to all, as to conditions: 10 µM unless noted

Assay [1] concerns DU-145 prostate.
Assay [2] has as its system K-562 leukemia.
Assay [3] has as its system MALME-3M melanoma.
Assay [4] concerns MDA-MB-231 breast.
The test system of assay [5] is RXF 393 renal.
In assay [6] the test system is SF-268 CNS.
Assay [7] deals with SF-295 CNS.
For assay [8], the system named is SF-539 CNS.
In assay [9] the test system is UACC-257 melanoma.
Assay [10] relates to M14 melanoma.

The panel holds about 83,000 compounds, 20% with a hit somewhere; the sample as a whole holds those more often.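 Each cell line was grown in a 96-well plate and treated with one concentration of compound for 48 hours. Values below 10 were considered active.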 A number with no mark means an inactive call. Calls of active or inactive are those of the source.

For `CCn1c2ccccc2c2cc(C(=O)c3cccc4c3CCCN4)ccc21`, the growth in assay [1] is 102%; in assay [2], 101%; in assay [3] it was 107%; in assay [4], 98.1%; in [5] it was 104%; in [6] it was 102%. Moreover, the growth was 103% in assay [7], 111% in [8], 113% in assay [9] and 96.9% in assay [10].
For the compound `[Cl][Hg][n]1c(-c2ccco2)nc2ccccc21`, the growth in [1] was 97.3%; in assay [2] it was 78.8%; in assay [3], 119%; in [4] it was 100%; in assay [5] it was 104%; in [6], 105%. Also, the growth in [7] was 106%; in assay [8] it was 99.3%; in assay [9], 103%; in assay [10] it was 86.1%.
As for `CC1=C(CCCOC(=O)[C@H](N)CC(C)C)C2=C(C)C3(CC3)[C@@](C)(O)C(=O)C2=C1`, the growth was 11.6% in assay [1]; 101% in assay [2]; -44.7% (active) in assay [3]; 11.5% in assay [4]; -74.7% (active) in [5]; 14.6% in assay [6]. Further, the growth was -5.7% (active) in [7], -7.07% (active) in assay [8], 24.4% in assay [9] and -33.2% (active) in [10].
Consider `Cc1cc(C)cc(Nc2nc3c(s2)CC[C@@]2(C)C3=CC[C@@H]3[C@@H]2CC[C@]2(C)C(=O)CC[C@@H]32)c1`, for which the growth was 41.2% in assay [1]; 17.1% in [2]; 79.6% in [3]; 77.5% in assay [4]; -7.45% (active) in [5]; 67.4% in assay [6]. The growth is 42.9% in [7], 23% in [8], 87.9% in assay [9] and 83.4% in assay [10].
Take `Oc1ccc2c3c1OC1[C@@H](O)CC[C@@]4(O)[C@@H](C2)N(CC2CCC2)CC[C@]314` (stereo not given in full): the growth in [1] is 113%; in assay [2] it was 94.7%; in [3] it was 92.5%; in assay [4] it was 114%; in assay [5] it was 97.7%; in assay [6], 105%. In addition, the growth in assay [7] was 102%; in [8] it was 103%; in assay [9], 97.6%; in assay [10], 103%.
Turning to `O=C1Nc2ccccc2C2c3cccn3-c3ccccc3CN12` (stereo not given), the growth in [1] was 84.8%; in [2], 12.4%; in assay [3], 52%; in [4] it was 39.2%; in assay [5], 59.8%; in assay [6] it was 75.1%. The growth in assay [7] was 59.8%; in assay [8], 55.1%; in assay [9], 57.3%; in [10], 20.2%.
`CCC1CN1CCCCN1CC1CC` (stereo not given): the growth is 108% in assay [1]; 114% in assay [2]; 91.6% in assay [3]; 96.7% in assay [4]; 105% in assay [5]; 103% in assay [6]. Also, the growth was 95.3% in assay [7], 100% in [8], 97% in [9] and 98% in [10].
On to `C/C(=C\c1ccn(-c2ccc(N)cc2)n1)[C@@H]1C[C@@H]2O[C@]2(C)CCC[C@H](C)[C@H](O)[C@@H](C)C(=O)C(C)(C)[C@@H](O)CC(=O)O1`, for which the growth in assay [1] was -8.99% (active); in [2], 11.4%; in [3], 36.7%; in assay [4], 33.5%; in assay [5] it was -0.234% (active); in assay [6] it was 37.4%. The growth in [7] was 18.6%; in assay [8], -2.33% (active); in assay [9], 59.5%; in assay [10], -17% (active).
For the compound `CCCOC(=O)N[C@H]1CCc2c(Br)c(OC)c(OC)c(OC)c2-c2ccc(SC)c(=O)cc21`, the growth in assay [1] was -15.7% (active); in assay [2], 10.1%; in assay [3] it was 38.4%; in assay [4], -13.4% (active); in assay [5], 13.8%; in assay [6], 17.8%. Besides, the growth in [7] is 5.54% (active); in assay [8] it was 0.697% (active); in [9], 64.5%; in assay [10], -26.3% (active).
In the case of `COc1ccc(C2=N[C@@H](Cc3ccccc3)C(=O)Nc3ccsc32)cc1`, the growth was 71.3% in assay [1]; 16.2% in [2]; 48.6% in [3]; 55.9% in assay [4]; 34.3% in [5]; 55.1% in assay [6]. The growth in assay [7] is 37%; in [8], 44.9%; in assay [9], 44%; in assay [10] it was 20.7%.
As for `Cc1cc(C)c(CBr)c(C)c1`, the growth in assay [1] is 107%; in assay [2] it was 107%; in [3] it was 99.3%; in assay [4] it was 106%; in assay [5], 100%; in assay [6] it was 105%. The growth was 101% in assay [7], 93.5% in assay [8], 96.8% in assay [9] and 109% in [10].
`Cc1c(NS(=O)(=O)c2ccccc2)ccc([N+](=O)[O-])c1Cl`: the growth in assay [1] was 94%; in assay [2] it was 74.4%; in assay [3], 35.3%; in assay [4], 84.8%; in assay [5], 77%; in assay [6] it was 75.9%. Further, the growth in assay [7] was 31%; in [8] it was 67.4%; in assay [9] it was 59.5%; in [10], 70.4%.
For `CCC(C)(C)[C@H](NC(=O)[C@H]1CCCCN1C)C(=O)N(C)[C@H](C[C@@H](OC(C)=O)c1nc(C(=O)N[C@@H](Cc2ccccc2)C[C@H](C)C(=O)O)cs1)C(C)C`, the growth in [1] was 0.164% (active); in [2], 6.58% (active); in assay [3], 27.4%; in [4] it was 15.7%; in [5], 38.4%; in assay [6], 23.3%. Besides, the growth in assay [7] is -7.51% (active); in assay [8] it was -31% (active); in assay [9], 55.5%; in assay [10] it was -19.3% (active).
In the case of `C#Cc1ccc2c(c1)C(c1ccccc1F)=NCC(=O)N2C`, the growth was 69.9% in assay [1]; 16.7% in assay [2]; 76.7% in [3]; 50.6% in assay [4]; 73.8% in assay [5]; 56.3% in [6]. Further, the growth in assay [7] was 35.6%; in assay [8] it was 53%; in assay [9], 67.1%; in assay [10] it was 16.9%.
Regarding `CCCCC1(CCC)C(=O)NC(=S)NC1=O`, the growth in assay [1] is 119%; in assay [2], 121%; in assay [3], 119%; in assay [4] it was 113%; in assay [5], 195%; in [6], 107%. Moreover, the growth in [7] is 102%; in [8] it was 94.9%; in assay [9] it was 131%; in assay [10] it was 106%.
As for `COc1cc(/C=C/[N+](=O)[O-])cc(OC)c1`, the growth in assay [1] was -63% (active); in assay [2], 0.863% (active); in [3], 24.1%; in assay [4] it was 13.4%; in assay [5], -90% (active); in [6], 25.7%. In addition, the growth is 46.5% in assay [7], -72.2% (active) in assay [8], -16.4% (active) in [9] and -30.1% (active) in assay [10].
As for `OCCNC(Cc1ccccc1)c1ccc2c(c1)OCO2` (stereo not given), the growth in assay [1] was 101%; in assay [2] it was 84.1%; in assay [3], 90.8%; in [4], 98.7%; in assay [5] it was 109%; in assay [6], 97.9%. Further, the growth in assay [7] was 90%; in assay [8] it was 104%; in assay [9], 90.1%; in [10] it was 88.5%.
Regarding `CCC(O)(CN)c1ccccc1` (stereo not given), the growth in [1] is 107%; in assay [2], 107%; in [3] it was 101%; in assay [4], 101%; in assay [5], 110%; in assay [6], 100%. Also, the growth in assay [7] is 92.6%; in assay [8], 99%; in assay [9], 91.9%; in [10], 95%.
With `COC(=O)CC[C@H](Cc1ccccc1)NC(=O)c1csc([C@@H](C[C@H](C(C)C)N(C)C(=O)[C@@H](NC(=O)[C@H]2CCCCN2C)C(C)C)OC(C)=O)n1`, the growth in assay [1] is 39.1%; in [2], 24.4%; in assay [3] it was 74.2%; in assay [4], 36.8%; in assay [5], 69.6%; in assay [6], 26.6%. Further, the growth in assay [7] is 32%; in assay [8], 9.4% (active); in assay [9], 66.6%; in assay [10], 20.2%.
For `O=C(CCl)c1ccc([N+](=O)[O-])o1`, the growth is -30.8% (active) in assay [1]; -36.7% (active) in [2]; -54.6% (active) in [3]; 64.6% in assay [4]; -48.2% (active) in assay [5]; 1.57% (active) in assay [6]. Besides, the growth in assay [7] is 92.2%; in [8], 2.78% (active); in assay [9] it was -49.3% (active); in assay [10], -11.5% (active).
On to `COc1cc2c(=O)n(C3CCCCCCC3)c3c4cc[nH]c4ncc3c2cc1OC`, for which the growth in assay [1] was 62.5%; in assay [2] it was 8.73% (active); in [3] it was 62.6%; in [4], 42.1%; in [5], 19.1%; in assay [6], 42.4%. Also, the growth in assay [7] was 33.2%; in [8], -0.216% (active); in [9] it was 93.8%; in [10] it was 71.4%.
On to `Clc1cc(N2CC2)nc(N2CC2)n1`, for which the growth in assay [1] is 52.5%; in assay [2] it was 69%; in assay [3], 89.7%; in assay [4] it was 88.1%; in assay [5] it was 78%; in assay [6], 59.3%. Besides, the growth was 40.7% in [7], 43.8% in assay [8], 76.7% in assay [9] and 57.4% in assay [10].
With `COC(=O)[C@H](Cc1ccccc1)NC(=O)c1csc([C@@H](C[C@H](C(C)C)N(C)C(=O)[C@@H](NC(=O)[C@H]2CCCCN2C)C2CC2)OC(C)=O)n1`, the growth is 6.13% (active) in assay [1]; 3.82% (active) in assay [2]; 67.8% in [3]; -1.7% (active) in assay [4]; 75.8% in assay [5]; 19.2% in assay [6]. For the same compound, the growth in assay [7] was 3.79% (active); in assay [8], -14.4% (active); in assay [9], 54.2%; in [10], -5.77% (active).
On to `CC1=C([Te]c2ccc(O)cc2)C(=O)c2ccccc2C1=O`, for which the growth in [1] is 7.43% (active); in assay [2] it was -36.6% (active); in assay [3], 5.22% (active); in assay [4], 3.12% (active); in assay [5], -0.398% (active); in assay [6], 13.8%. The growth is -37.4% (active) in assay [7], -19.1% (active) in [8], 11.7% in assay [9] and -24.2% (active) in assay [10].
`C[C@@H]1O[C@@H](O[C@H]2C[C@@H](O)[C@]3(CO)C4C(CC[C@]3(O)C2)[C@@]2(O)CC[C@H](C3=CC(=O)OC3)[C@@]2(C)C[C@H]4O)[C@H](O)[C@H](O)[C@H]1O` (stereo not given in full): the growth in assay [1] is -94.4% (active); in [2] it was -22.4% (active); in [3], -31% (active); in assay [4] it was -22.5% (active); in assay [5], -26.6% (active); in [6], -91.7% (active). The growth is -51.5% (active) in [7], -80.1% (active) in assay [8], -91.7% (active) in [9] and -86.2% (active) in [10].
